Structures are written as SMILES. About 79,000 compounds went through this panel and 15% of them were active in at least one assay; those are over-represented in the sample as a whole. Values without a mark were called inactive. Active and inactive are the calls of the source. No stated cut-off is given here; in the data, active means growth inhibition above about 70%; inactive means the rest.

The nature of assay [1]: NCI Yeast Anticancer Drug Screen. Data for the rad50 strain (AID 155).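 Further: 0% = growth of vehicle-only cultures of the same strain.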 The note with it: S. cerevisiae rad50 strain growth inhibition; at 50.0 µM; hits give high values. The method in brief: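 Yeast carrying a defined DNA repair defect were exposed to test compounds, and growth was compared with vehicle-treated controls to give percent inhibition.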
Assay [2] in a line: NCI Yeast Anticancer Drug Screen. Data for the mec2-1 strain (AID 157). The note with it: S. cerevisiae mec2-1 strain, at 50.0 µM, hits give high values. The method in brief:
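Test agents were screened against the mec2-1 yeast strain, with defined DNA repair or cell cycle alteration. Growth was scored as inhibition against vehicle-only controls.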

The nature of assay [3]: NCI Yeast Anticancer Drug Screen. Data for the sgs1 mgt1 strain (AID 161).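 Further: 0% = growth of cultures given vehicle only.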 Particulars: S. cerevisiae sgs1 mgt1 strain, at 50.0 µM, hits give high values. The method in brief:
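Mutant yeast exposed to compound; growth scored against vehicle-only wells.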

Assay [4] is described as follows: NCI Yeast Anticancer Drug Screen. Data for the cln2 rad14 strain (AID 165).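 Further: 0% = growth equal to vehicle treated cultures.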 Particulars: S. cerevisiae cln2 rad14 strain, at 50.0 µM, hits give high values. The method, boiled down: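 Growth of compound-exposed yeast (cln2 rad14 genotype) measured and expressed as inhibition relative to vehicle.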
The nature of assay [5]: NCI Yeast Anticancer Drug Screen. Data for the bub3 strain (AID 167). The note with it: S. cerevisiae bub3 mutant strain, at 50.0 µM, hits give high values. The method in brief: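 Compounds were applied to a genetically altered yeast strain carrying a cell-cycle control defect. Growth inhibition was scored against vehicle-treated controls.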
A short description of assay [6]: NCI Yeast Anticancer Drug Screen. Data for the mlh1 rad18 strain (AID 175). Particulars: S. cerevisiae mlh1 rad18 strain growth inhibition; at 50.0 µM; hits give high values. The method, boiled down:
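In this whole-cell yeast screen, a strain with altered DNA damage repair is challenged with compound, and its growth is measured against matched vehicle-treated controls.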

On to `CCC(=O)OC1CCC2(C)C(=CCC3C2CCC2(C)C(C(C)CCCC(C)C)CCC32)C1` (stereo unspecified), for which the growth inhibition is 3.1% in assay [1]; 7.6% in assay [2]; -20.6% in assay [3]; 4.45% in assay [4]; -0.8% in assay [5]; -12.2% in assay [6].

Regarding `Nc1nc2c(=O)[nH]c(=O)[nH]c2n1C1OC(CO)C(O)C1O` (stereo unspecified), the growth inhibition in assay [1] is 4.7%; in assay [2], -3.9%; in assay [3], 0.35%; in assay [4] it was 4.9%; in assay [5] it was 14.2%; in assay [6], -6.1%.

With `O=CNc1ncccn1`, the growth inhibition in assay [1] is -6.95%; in assay [2], 1.3%; in assay [3] it was 7.25%; in assay [4], -2.05%; in assay [5] it was -2.2%; in assay [6], -7.75%.

Take `O=[N+]([O-])c1ccc2c(c1)nc(-c1ccccn1)n2CCc1ccncc1`: the growth inhibition was 95.2% (active) in assay [1]; 98.7% (active) in assay [2]; 99% (active) in assay [3]; 87% (active) in assay [4]; 56.2% in assay [5]; 99.2% (active) in assay [6].

For `Cc1cc(Cl)ccc1C1OC(=O)c2c1ccc1ccccc21` (stereo unspecified), the growth inhibition in assay [1] was 16.9%; in assay [2], 6.8%; in assay [3] it was -6.25%; in assay [4], 15.6%; in assay [5] it was 7.5%; in assay [6] it was 13.8%.

Turning to `CC(NC(=O)c1cnc2ccccc2n1)C(=O)O` (stereo unspecified), the growth inhibition was -19.4% in assay [1]; -24.4% in assay [2]; -29.8% in assay [3]; -16.4% in assay [4]; 4.05% in assay [5]; -24.8% in assay [6].

On to `O=C1c2ccccc2-c2cccc(I)c21`, for which the growth inhibition was 15.6% in assay [1]; -8.7% in assay [2]; -5.55% in assay [3]; 6.95% in assay [4]; 0.1% in assay [5]; -7.4% in assay [6].

Turning to `CCCCCCCC/C=C\CCCCCCCC(=O)NCCN(CCN)C(=O)CCCCCCC/C=C\CCCCCCCC`, the growth inhibition in assay [1] is -20.9%; in assay [2] it was -18.4%; in assay [3], -16.8%; in assay [4], -20.6%; in assay [5], -41.9%; in assay [6], -23.8%.

Turning to `COc1ccc(-c2oc3ccc(C)cc3c(=O)c2O)cc1`, the growth inhibition in assay [1] was 6.9%; in assay [2], -8%; in assay [3] it was -14.8%; in assay [4] it was 14.8%; in assay [5] it was -5.7%; in assay [6], -26.8%.

For `O=C(Nc1ccccc1)Oc1ccc(Cl)cc1Cc1ccccc1`, the growth inhibition is 99.7% (active) in assay [1]; 99.8% (active) in assay [2]; 99.8% (active) in assay [3]; 99.8% (active) in assay [4]; 99.8% (active) in assay [5]; 99.8% (active) in assay [6].

As for `COC1(OC)C(Cl)=C(Cl)C2C1C1(Cl)C(Cl)=C(Cl)C2(Cl)C1(OC)OC` (stereo unspecified), the growth inhibition in assay [1] is 39.9%; in assay [2], 10.1%; in assay [3] it was 1.7%; in assay [4] it was 13.6%; in assay [5], 2.2%; in assay [6] it was 5.3%.

As to `O=C(CSc1nnc(Cc2ccccc2)o1)Nc1ccc(Cl)cc1Cl`, the growth inhibition in assay [1] is -18.8%; in assay [2], -41%; in assay [3], -41.3%; in assay [4], -10.7%; in assay [5], -10.2%; in assay [6] it was -14%.

`COc1ccc(-c2c(C(=O)O)cc(O)c3c(OC)c(OC)c(OC)cc23)cc1OC`: the growth inhibition in assay [1] is -2.8%; in assay [2], 4%; in assay [3] it was -17.6%; in assay [4] it was -9.2%; in assay [5], 2.7%; in assay [6], 32.5%.

`Cc1cc(C)c(C(C=O)c2ccccc2)c(C)c1` (stereo unspecified): the growth inhibition was 18.6% in assay [1]; 2.85% in assay [2]; 10.3% in assay [3]; 17.9% in assay [4]; 6.25% in assay [5]; 4.45% in assay [6].

For `Cc1nc2c(c(=O)[nH]1)S/C(=C(/C#N)c1nc3ccccc3[nH]1)N2c1ccccc1`, the growth inhibition in assay [1] is -39.8%; in assay [2] it was -29%; in assay [3], -42.4%; in assay [4], -22%; in assay [5], -40.8%; in assay [6], -47.9%.

As to `Cc1ccc(S(=O)(=O)/C(C#N)=C\N2CC(=O)NC2=S)cc1`, the growth inhibition in assay [1] was -20.1%; in assay [2], -21.1%; in assay [3], -23.2%; in assay [4] it was -10.3%; in assay [5] it was -13.9%; in assay [6], -25.6%.

Consider `Oc1ccc2ccccc2c1CNC1CCCCC1`, for which the growth inhibition was -9.05% in assay [1]; -18.9% in assay [2]; -9.05% in assay [3]; -26.1% in assay [4]; 29.7% in assay [5]; -26.6% in assay [6].

As to `O=C(Cc1ccccc1)NN1C(=O)/C(=C\c2cccc(O)c2)SC1=Nc1ccccc1`, the growth inhibition in assay [1] was -11%; in assay [2] it was -18.9%; in assay [3] it was -6%; in assay [4], 5.9%; in assay [5] it was -45.3%; in assay [6], -16.9%.

In the case of `CC(C)OC(=S)SCC(=O)c1ccc(-c2ccccc2)cc1`, the growth inhibition is 1.7% in assay [1]; 17.5% in assay [2]; 21.3% in assay [3]; -2.45% in assay [4]; 30.9% in assay [5]; 8.75% in assay [6].

As to `CCCCCCCC(=O)NNCc1ccccc1`, the growth inhibition in assay [1] is -16.1%; in assay [2], 33.2%; in assay [3], 15.6%; in assay [4], 3.35%; in assay [5], 15.9%; in assay [6], 6.9%.

As for `COc1ccc(C2CCCCCC2OC(=O)c2ccc([N+](=O)[O-])cc2)c(OC)c1OC` (stereo unspecified), the growth inhibition in assay [1] was 16%; in assay [2] it was 11.5%; in assay [3], -2.45%; in assay [4] it was 42.9%; in assay [5], 2.6%; in assay [6], 1.7%.

As for `S=c1s/c(=C\c2ccccc2)c2nc3ccccc3n12`, the growth inhibition in assay [1] is 7.15%; in assay [2] it was 9.2%; in assay [3] it was -9.4%; in assay [4] it was -46.7%; in assay [5] it was 13.9%; in assay [6], 4.75%.

For the compound `C=CC(C)(C)c1c(OC(C)=O)cc2oc3c(OC(C)=O)c(OC(C)=O)cc(CC=C(C)C)c3c(=O)c2c1O`, the growth inhibition in assay [1] was 34%; in assay [2] it was 12.3%; in assay [3], 11.2%; in assay [4], 7.35%; in assay [5], -5.85%; in assay [6], -0.55%.

Take `CCOC(=O)C(C(=O)OCC)(C(=O)C(F)(F)C(F)(F)C(F)(F)C(F)(F)C(=O)C(C(=O)OCC)(C(=O)OCC)c1ccccc1)c1ccccc1`: the growth inhibition was 3.75% in assay [1]; 0% in assay [2]; -3.7% in assay [3]; -10.6% in assay [4]; 7.75% in assay [5]; 11.1% in assay [6].

For the compound `COC(=N)CCCl`, the growth inhibition in assay [1] was -1.3%; in assay [2], -3.95%; in assay [3], 10.8%; in assay [4], 7.2%; in assay [5] it was -4.55%; in assay [6], 1.5%.

Regarding `N#C/C(=C/c1ccc[nH]1)C(=O)O`, the growth inhibition in assay [1] is -11.6%; in assay [2], -10.2%; in assay [3] it was -6.9%; in assay [4] it was -1%; in assay [5], -5.05%; in assay [6], -25.9%.

With `COC(=O)N/N=C(\c1ccc(OC)cc1)C(c1ccc(OC)cc1)C1(O)C(=O)Nc2c(C)cc(Cl)cc21` (stereo unspecified), the growth inhibition was 20.1% in assay [1]; 14.8% in assay [2]; -4.35% in assay [3]; -30.6% in assay [4]; 18.6% in assay [5]; 18.6% in assay [6].

Consider `NC(=O)N/N=C/c1c(Cl)cccc1Cl`, for which the growth inhibition in assay [1] was 15.9%; in assay [2] it was 17.2%; in assay [3], 1.4%; in assay [4], -10.7%; in assay [5], -27.6%; in assay [6] it was 31.5%.

As for `CC(=O)O/C(C)=C/C(C)C`, the growth inhibition in assay [1] is 2.65%; in assay [2] it was -5.35%; in assay [3] it was 9%; in assay [4], -3.15%; in assay [5] it was 2.1%; in assay [6] it was -8.95%.

Consider `Cc1ccc(C(=O)C(O)c2ccc(C)cc2)cc1` (stereo unspecified), for which the growth inhibition in assay [1] is 35.6%; in assay [2] it was -34.6%; in assay [3], 4.95%; in assay [4], -24.1%; in assay [5], 0.55%; in assay [6] it was -7.05%.

Take `CC(=O)Nc1cc2c(cc1Br)-c1ccccc1C2=O`: the growth inhibition in assay [1] was -15%; in assay [2], -3.5%; in assay [3], 15.4%; in assay [4], -31.7%; in assay [5] it was 9.45%; in assay [6] it was -2.15%.

Regarding `COc1cc(-c2c(C)c(C)nc(OC)c2C#N)cc(OC)c1OC`, the growth inhibition in assay [1] is -1.05%; in assay [2], -13.9%; in assay [3], -24%; in assay [4], -19.1%; in assay [5] it was -15.2%; in assay [6], -17.9%.

Turning to `CCOC(=O)/C(C#N)=C/c1ccc(Cl)cc1`, the growth inhibition is -5.3% in assay [1]; -11.7% in assay [2]; -13.1% in assay [3]; 0.85% in assay [4]; -34.4% in assay [5]; -0.65% in assay [6].

In the case of `C=CC1C(C[C@@H]2c3cc(O)c(O)cc3CCN2C(C)=O)C(C(=O)OC)=CO[C@H]1OC1OC(CO)C(O)C(O)C1O` (stereo partly specified), the growth inhibition in assay [1] is -1.15%; in assay [2] it was -38.4%; in assay [3], -32.8%; in assay [4], 14.8%; in assay [5] it was -35%; in assay [6] it was 19.4%.

Regarding `CSc1nc(N)cc(Cl)n1`, the growth inhibition in assay [1] is 7.75%; in assay [2] it was -25.5%; in assay [3] it was -12.4%; in assay [4], 5.85%; in assay [5], -1.9%; in assay [6], -9.7%.

For `O=C1OCC/C1=C\c1ccc(Br)cc1`, the growth inhibition in assay [1] is 7.2%; in assay [2], -10.2%; in assay [3], 3.3%; in assay [4] it was -29.6%; in assay [5], 7.5%; in assay [6] it was -1.1%.

(Values after PubChem BioAssay (NCI).)
